# From the supplement of paper PMC6555819
# Experiments:
# Assay in all cases: PBM binding z-score (relative to random genomic background probes); higher = stronger binding; sequences stand for … in GC…GCGATTGACAGCGTAGAATGAAGG
# [1] = test system: PPARg:RXRa DBDmut IVT, anti-RXR (DBD mutation: RXRa K156A/R161A, NR concentration 270 nM, RXRa partner concentration 90 nM)
# Outline: (§1)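 The probes on custom Agilent 4×180K protein-binding microarrays were double-stranded, with 34-nt variable regions bearing direct-repeat seeds, single-nucleotide variants, half-site ablations and random human genomic background sequences. Incubation lasted 1 h with ligand-free nuclear receptor dimers in PBS pH 7.4, 2% milk, 0.02% Triton X-100, 1 mM DTT, 0.2 mg/mL BSA and 0.4 mg/ml salmon testes DNA. Antibodies against each partner (one per run) detected bound dimers, and fluorescence scans were regression-normalized. Binding z-scores take the random background probes as reference.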
# [2] = test system: PPARg:RXRa IVT, anti-PPARg (NR concentration 270 nM, RXRa partner concentration 90 nM)
# Outline: as §1
# [3] = test system: PPARg DBDmut:RXRa IVT, anti-PPARg (DBD mutation: PPARg1 K132A/R137A, NR concentration 270 nM, RXRa partner concentration 90 nM)
# Outline: as §1
# [4] = test system: PPARg DBDmut IVT, anti-PPARg (DBD mutation: PPARg1 K132A/R137A, NR concentration 270 nM)
# Outline: as §1
# [5] = test system: PPARg homodimer (NR concentration 180 nM)
# Outline: as §1
# [6] = test system: PXR:RXRa (NR concentration 270 nM, RXRa partner concentration 90 nM)
# Outline: as §1
# [7] = test system: PXR homodimer (NR concentration 270 nM)
# Outline: as §1
# [8] = test system: RARa:RXR (NR concentration 270 nM, RXRa partner concentration 90 nM)
# Outline: as §1
# [9] = test system: RARa homodimer (NR concentration 270 nM)
# Outline: as §1
# [10] = test system: RARb:RXRa (NR concentration 270 nM, RXRa partner concentration 90 nM)
# Outline: as §1
# [11] = test system: RARb homodimer (NR concentration 270 nM)
# Outline: as §1
# [12] = test system: RARg:RXRa (NR concentration 270 nM, RXRa partner concentration 90 nM)
# Outline: as §1
# [13] = test system: RARg homodimer (NR concentration 270 nM)
# Outline: as §1
# [14] = test system: RXRa DBDmut IVT, anti-RXR (DBD mutation: RXRa K156A/R161A, NR concentration 90 nM)
# Outline: as §1
# [15] = test system: RXRa homodimer (NR concentration 180 nM)
# Outline: as §1
# [16] = test system: THRa:RXRa (NR concentration 90 nM, RXRa partner concentration 90 nM)
# Outline: as §1
# [17] = test system: THRa homodimer (NR concentration 90 nM)
# Outline: as §1
# [18] = test system: VDR homodimer (NR concentration 270 nM)
# Outline: as §1
Sequence,PBM binding z-score [1],PBM binding z-score [2],PBM binding z-score [3],PBM binding z-score [4],PBM binding z-score [5],PBM binding z-score [6],PBM binding z-score [7],PBM binding z-score [8],PBM binding z-score [9],PBM binding z-score [10],PBM binding z-score [11],PBM binding z-score [12],PBM binding z-score [13],PBM binding z-score [14],PBM binding z-score [15],PBM binding z-score [16],PBM binding z-score [17],PBM binding z-score [18]
TCTTGTAGATCAAAGGTCAAGAAAGCCGAAGCCT,2.63,4.93,-0.0392,0.612,2.55,4.83,0.853,6.09,0.488,4.74,4.47,5.63,5.37,0.913,7.17,3.42,0.378,0.514
CCTACTGGGCCATTCAGAGGTCATCGATCATATG,4.55,4.6,1.41,-0.27,5.67,5.11,2.18,5.25,1.9,3.29,4.27,4.89,3.64,0.733,4.44,3.34,1.72,3.03
AGTCAAAGTTCATCTGGGTAACGTAAGATATGCT,1.05,3.77,0.881,0.701,2.39,5.16,5.32,3.69,1.4,4.81,4.07,5.32,5.48,4.78,4.42,2.82,0.135,4.81
ATATGTAGGTCATCGGGTCATTCAGTTTGCGCAT,8.44,8.83,6.46,6.66,5.23,5.5,8.57,6.32,2.05,4.65,4.63,6.21,5.6,2.92,6.72,4.16,3,5.1
CCTAGTGGGTCAGGAGGTCACACACCGGATATGA,5.23,7.22,0.727,0.445,3.37,4.62,0.774,5.66,1.06,4.42,4.61,6.26,5.86,-0.339,6.15,3.73,2.04,2.09
ACTCGGAGGACAAAGGTGAGAGCTACGCCAGTGA,0.595,2.19,-0.781,-0.86,0.6,0.477,-0.385,1.24,-0.258,2.37,1.79,2.63,1.82,0.453,1.5,1.68,0.221,0.0446
CCTGCTAGGTCAATGGTCAGCTAAAGCAGCTCGC,4.63,4.19,-1.03,-1.12,0.944,0.92,-0.545,1.82,-0.551,3.73,3.08,3.62,4.47,1.7,2.3,2.29,0.588,0.186
